Sampled rows, rich in hits. Any-hit rate of the full collection: about 1.3%.
MCL1 BIM primary: disrupts human MCL1 binding to BIM-BH3 peptide | GST-MCL1 / FITC-Bim-BH3 fluorescence polarization | inhibition, % at 10.9 µM | Q07820 | 0.68% of 320,000 active | AID 2057;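 active means inhibition above the mean inhibition of all tested compounds plus 3 SD, set per campaign, cut at about 40% in these data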;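 further: 0% = DMSO wells and 100% = unlabeled Bim-BH3 peptide control; higher means more loss of mP so more displacement of Bim peptide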
Target sequence (Q07820 whole entry, looked up): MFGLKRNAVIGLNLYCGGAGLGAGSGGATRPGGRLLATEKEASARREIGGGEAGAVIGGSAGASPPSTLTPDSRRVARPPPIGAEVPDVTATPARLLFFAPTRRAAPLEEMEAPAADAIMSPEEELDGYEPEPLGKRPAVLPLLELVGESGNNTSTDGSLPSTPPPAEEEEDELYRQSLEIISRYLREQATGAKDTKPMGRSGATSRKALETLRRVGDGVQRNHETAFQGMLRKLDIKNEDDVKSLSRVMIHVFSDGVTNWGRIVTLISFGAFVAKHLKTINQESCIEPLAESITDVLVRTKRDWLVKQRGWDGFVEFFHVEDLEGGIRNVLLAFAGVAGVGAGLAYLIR
BCLXL inh: Bcl-xL (human) inhibition | Q07817 | GST-Bcl-xL / FITC-Bim BH3 peptide fluorescence polarization | inhibition, % at 10.9 µM | 0.7% of 320,000 active | AID 2129;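 active means inhibition above the mean of all tested compounds plus 3 SD, cutoff set per campaign, cut at about 30% in these data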;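 further: 0% = DMSO wells and 100% = unlabeled Bim-BH3 peptide competitor; inhibitors lower millipolarization by displacing the labeled peptide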
Target sequence (Q07817 whole entry, looked up): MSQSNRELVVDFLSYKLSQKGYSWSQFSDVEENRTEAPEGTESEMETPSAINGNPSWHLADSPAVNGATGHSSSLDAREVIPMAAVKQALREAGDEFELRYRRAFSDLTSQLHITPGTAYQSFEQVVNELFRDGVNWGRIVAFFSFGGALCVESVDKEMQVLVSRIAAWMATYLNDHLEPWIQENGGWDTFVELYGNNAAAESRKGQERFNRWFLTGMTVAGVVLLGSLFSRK
Keap1 Nrf2 FP: disrupts human Keap1 binding to Nrf2 peptide. Q14145. inhibition, % at 9.4 µM. 0.15% of 340,000 active. Keap1 Kelch-Nrf2 peptide fluorescence polarization, 1536-well; in the data active means inhibition above about 12%;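 further: human Keap1 Kelch domain with fluorescein labeled Nrf2 9mer peptide probe; 0% = neutral control wells and 100% = peptide positive control; higher means more block of Keap1 binding to Nrf2 peptide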
E coli Lon inh: inhibits E. coli Lon protease; P0A9M0; purified E. coli Lon protease, fluorescence polarization; inhibition, % at 7.94 µM; 0.42% of 360,000 active; in the data active means inhibition above about 13%, passing the limit was not always enough;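 further: 0% = enzyme with probe and DMSO and 100% = no enzyme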
LANA DNA inh: blocks KSHV LANA C-terminal domain binding to DNA; MBP-C-LANA/FAM-LBS DNA binding, fluorescence polarization; inhibition, % at 9 µM; 0.078% of 340,000 active; AID 504423;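 active means highest replicate inhibition at or above 60% at 9 µM, even if other replicates fall short; inactive means all replicates below 60% inhibition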;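 further: 0% = neutral control wells and 100% = 4 µM acridine orange control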
GLD-1 TGE inh: GLD-1-TGE RNA interaction inhibition (C. elegans); purified GLD-1 + fluorescein TGE RNA, fluorescence polarization; 0.44% of 320,000 active; AID 2280; inhibition, % at 5.96 µM;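 active means percent inhibition above a per-plate cutoff, the plate mean of test compounds plus 3 SD, cut at about 30% in these data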;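 further: 0% = DMSO wells with GLD-1 and probe and 100% = wells lacking GLD-1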
* hit, by the source's call; i = inactive; . = not tested or not shown.

SMILES | MCL1 BIM primary | BCLXL inh | Keap1 Nrf2 FP | E coli Lon inh | LANA DNA inh | GLD-1 TGE inh
CCCC(=O)n1nc(-c2ccc(Cl)cc2)nc1SC | -4 | -2 | 0 | 4 | 78* | -3
N#C[C@@H]1[C@@H]2C(=O)N(c3ccc4c(c3)OCCO4)C(=O)[C@@H]2C2c3ccccc3C=CN21 (stereo partly specified) | 30 | 34* | . | . | . | 31*
CC(=O)N(Cc1ccccc1)c1ncc2c(n1)c(=O)c(C#N)c1ccccn12 | 45* | 34* | 1 | -5 | 3 | 18
CCOC(=O)CSc1ccc(-c2nc3ccccc3[nH]2)cn1 | 2 | 3 | 1 | -4 | -5 | -4
Oc1c(C=Nc2ccccc2Cl)[nH]c2ccccc12 | 28 | 39* | -3 | 9 | 6 | 12
CCc1ccc(/C=C2\Oc3c(ccc(O)c3CN3CCN(CCO)CC3)C2=O)cc1 | 49* | 51* | -9 | -33 | 6 | 8
COc1ccc2c(Cl)c(C(=O)N/N=C3\CCCC(=O)C3)sc2c1 | 23 | 40* | -29 | -141 | 9 | 129*
O=C(OC(C(=O)Nc1ccc(Cl)cc1C(F)(F)F)c1ccccc1)C1=COCCO1 (stereo unspecified) | -5 | -2 | -2 | 6 | 1 | -1
C=C(C)C(=O)Nc1cccc(C2=NOC3(C2)C[C@@H](C(N)=O)N(C(=O)/C=C/C=C/C)C3)c1 (stereo partly specified) | 12 | 2 | -6 | -12 | 68* | 2
CC(=O)NC(c1cccc(F)c1)c1nc(-c2ccc3ccccc3c2)cs1 (stereo unspecified) | . | . | . | -12 | . | .
Cc1onc(-c2ccccc2)c1C(=O)Nc1cccc2nsnc12 | 2 | 2 | -6 | 5 | 116* | 0
CCN1C(=O)C(CC(=O)Nc2ccc(OC)cc2)N(CCc2ccc(OC)cc2)C1=S (stereo unspecified) | 6 | 3 | 1 | 4 | -1 | -1
O=C(NCc1ccco1)c1cccc2c1C(=O)c1ccc(/C=C/c3ccccc3)cc1S2(=O)=O | . | . | -3 | -31 | 1 | -15
COc1ccc2c(c1)c(/C=C/c1cc[n+](C)cc1)cn2C | -72 | -31 | -104 | -305 | -38 | 58*
CCCC1=NCCn2cccc21 | 31 | 33* | -3 | 7 | 3 | 28
CCOC(=O)c1cc2c(ccc3nc(C)c(C)c32)[nH]c1C | 11 | 9 | 1 | 6 | -1 | 4
COc1cccc(C2C=C(c3ccc(Br)s3)Nc3ncnn32)c1OC (stereo unspecified) | 32 | 34* | -10 | -34 | 17 | 2
Cc1ccc(C)c(N2CCN(c3nnnn3-c3ccccc3)CC2)c1 | 3 | 2 | 1 | 1 | 0 | -3
O=C(CCc1nc2ccccc2c(=O)[nH]1)N1CCCc2ccccc21 | 43* | 51* | -5 | -34 | 6 | 28
O=C1CCNc2c(Cl)cc(Cl)cc21 | 29 | 32* | -3 | 13 | 5 | 24
CC(=O)C1(C)C(=O)N(c2ccc(F)cc2)C(=O)N1c1ccc(F)cc1 (stereo unspecified) | . | . | 4 | -11 | 0 | .
CCCCn1c(SCC(=O)Nc2ccc3c(c2)CCC3)nc2ccccc2c1=O | 0 | 4 | 0 | -6 | -2 | 1
Oc1cc2c(cc1O)C1c3ccc(O)c(O)c3OCC1(O)C2 (stereo unspecified) | 77* | 34* | -4 | 10 | 20 | 35*
Oc1ccc(N=Nc2ccccc2-c2nn[nH]n2)c(O)c1 | 39 | 31* | -9 | 19 | 13 | 8
Cc1c(C(=O)NCCN(C)C)n(C)c(=O)c2ccccc12 | . | . | . | 3 | . | .
SMILES | MCL1 BIM primary | BCLXL inh | Keap1 Nrf2 FP | E coli Lon inh | LANA DNA inh | GLD-1 TGE inh
COc1ccc(OCCC(=O)OCC(=O)NCCc2ccccc2)cc1 | -3 | 1 | -1 | 8 | 1 | 0
CCOC(=O)C1=C(C)OC(N)=C(C#N)C1c1ccc(C)s1 (stereo unspecified) | 30 | 31* | 1 | 5 | 1 | 22
Cc1noc(C)c1-c1nc(CSc2ccccc2)no1 | 3 | -9 | -2 | -8 | 91* | -2
O=C(Nc1ccncc1)Nc1cccc(Cl)c1Cl | . | . | 4 | -10 | -1 | .
CC1(C)CC(=O)C2=C(C1)OC(N)=C(C#N)C2c1ccc[nH]1 (stereo unspecified) | 26 | 33* | -11 | -16 | 6 | 8
O=C(OC[C@H]1O[C@@H](OC(=O)c2cc(O)c(O)c(OC(=O)c3cc(O)c(O)c(O)c3)c2)[C@H](OC(=O)c2cc(O)c(O)c(OC(=O)c3cc(O)c(O)c(O)c3)c2)[C@@H](OC(=O)c2cc(O)c(O)c(OC(=O)c3cc(O)c(O)c(O)c3)c2)[C@@H]1OC(=O)c1cc(O)c(O)c(OC(=O)c2cc(O)c(O)c(O)c2)c1)c1cc(O)c(O)c(OC(=O)c2cc(O)c(O)c(O)c2)c1 | 76* | 55* | . | . | . | 90*
COc1ccc(/C=C/c2cccc[n+]2C)c(O)c1 | -9 | -8 | -6 | -39 | -5 | -52
O=C(Nc1cccc2cccnc12)c1csc(COCCO)n1 | . | . | . | 12 | . | .
CNC(=O)c1cn(-c2ccccc2)c(=O)c2ccccc12 | 41* | 72* | 3 | -2 | 0 | 72*
COC(=O)c1ccc(NC(=O)CSc2ccccn2)cc1 | -8 | -5 | 0 | -8 | 0 | 9
Cc1ccccc1-c1nc(CS(=O)(=O)CC(=O)NCCCN2CCN(C)CC2)c(C)o1 | 13 | 2 | 2 | -9 | 1 | 6
Cn1cc(/C=C2\SC(=S)N(NC(=O)c3ccccc3Cl)C2=O)c2ccccc21 | 17 | 35* | -7 | i | 0 | -171
CC(/C=C1\SC(=S)N(CCCC(=O)Nc2ccc(C(=O)O)cc2)C1=O)=C\c1ccccc1 | 0 | 1 | -3 | -14 | 85* | -2
COc1cccc(Cn2nc3c4cc(F)ccc4n(Cc4ccc(F)cc4)cc-3c2=O)c1 | -7 | -1 | 0 | 6 | 0 | 3
CC(=O)Nc1ccccc1-c1ccc(C)o1 | -7 | 1 | -2 | 1 | 0 | 0
O=C(Nc1nc2c(Cl)cccc2s1)C1CC1 | -1 | 1 | -4 | -8 | 1 | 1
CCOc1cc(OCC)cc(C(=O)N2CCC[C@H]2C(=O)N2CCC[C@H]2C(=O)NCc2cccc(OC)c2)c1 | . | . | . | -4 | . | .
Cc1cc([N+](=O)[O-])c2c(c1C)C1C=CCC1C(c1ccccn1)N2 (stereo unspecified) | 9 | 10 | . | . | . | 9
O=C(/C=C/Nc1ccc(S(=O)(=O)Nc2ncccn2)cc1)c1ccc(Cl)c(Cl)c1 | -9 | -2 | 15* | -14 | 20 | 0
Cc1cccc[n+]1C1C(c2ccc([N+](=O)[O-])cc2)C(C#N)=C(C(=C=[N-])C#N)NC1(O)C1CC1 (stereo unspecified) | 25 | 31* | 5 | -4 | 6 | 19
CC(C)C[C@H]1CNC(=S)N1C[C@H]1CCCN1C[C@H](CC(C)C)N1C[C@H](Cc2ccc(O)cc2)N(CC2CCCCCC2)C1=S | . | . | . | 3 | . | .
CN1CCc2c(sc3c2C(=O)NC(c2ccc4c(c2)OCO4)N3)C1 (stereo unspecified) | 14 | 6 | -5 | -1 | 0 | 3
Cc1ccc(C2NC(=O)c3c(sc4c3CCN(C)C4)N2)o1 (stereo unspecified) | 37 | 40* | -10 | -4 | 5 | 5
